{"source": "the supplement of paper PMC11732987", "about": "“Enantioselective OTUD7B fragment discovery through chemoproteomics screening and high-throughput optimisation” (Communications Chemistry, 2025)", "experiment_in_all_cases": "log2 ratio of Biotin-Ahx-Ub-VS probe labelling (fragment/DMSO); higher = less target engagement (more negative = stronger competition), active = hit call of the paper (q ≤ 0.05, log2 ratio ≤ -1)", "conditions_in_all_cases": "compound concentration: 200 uM; treatment time: 3 h", "key": {"USP42": {"molecular_target": "T1, USP42 (UniProt Q9H9J4)", "T1 sequence (whole entry)": "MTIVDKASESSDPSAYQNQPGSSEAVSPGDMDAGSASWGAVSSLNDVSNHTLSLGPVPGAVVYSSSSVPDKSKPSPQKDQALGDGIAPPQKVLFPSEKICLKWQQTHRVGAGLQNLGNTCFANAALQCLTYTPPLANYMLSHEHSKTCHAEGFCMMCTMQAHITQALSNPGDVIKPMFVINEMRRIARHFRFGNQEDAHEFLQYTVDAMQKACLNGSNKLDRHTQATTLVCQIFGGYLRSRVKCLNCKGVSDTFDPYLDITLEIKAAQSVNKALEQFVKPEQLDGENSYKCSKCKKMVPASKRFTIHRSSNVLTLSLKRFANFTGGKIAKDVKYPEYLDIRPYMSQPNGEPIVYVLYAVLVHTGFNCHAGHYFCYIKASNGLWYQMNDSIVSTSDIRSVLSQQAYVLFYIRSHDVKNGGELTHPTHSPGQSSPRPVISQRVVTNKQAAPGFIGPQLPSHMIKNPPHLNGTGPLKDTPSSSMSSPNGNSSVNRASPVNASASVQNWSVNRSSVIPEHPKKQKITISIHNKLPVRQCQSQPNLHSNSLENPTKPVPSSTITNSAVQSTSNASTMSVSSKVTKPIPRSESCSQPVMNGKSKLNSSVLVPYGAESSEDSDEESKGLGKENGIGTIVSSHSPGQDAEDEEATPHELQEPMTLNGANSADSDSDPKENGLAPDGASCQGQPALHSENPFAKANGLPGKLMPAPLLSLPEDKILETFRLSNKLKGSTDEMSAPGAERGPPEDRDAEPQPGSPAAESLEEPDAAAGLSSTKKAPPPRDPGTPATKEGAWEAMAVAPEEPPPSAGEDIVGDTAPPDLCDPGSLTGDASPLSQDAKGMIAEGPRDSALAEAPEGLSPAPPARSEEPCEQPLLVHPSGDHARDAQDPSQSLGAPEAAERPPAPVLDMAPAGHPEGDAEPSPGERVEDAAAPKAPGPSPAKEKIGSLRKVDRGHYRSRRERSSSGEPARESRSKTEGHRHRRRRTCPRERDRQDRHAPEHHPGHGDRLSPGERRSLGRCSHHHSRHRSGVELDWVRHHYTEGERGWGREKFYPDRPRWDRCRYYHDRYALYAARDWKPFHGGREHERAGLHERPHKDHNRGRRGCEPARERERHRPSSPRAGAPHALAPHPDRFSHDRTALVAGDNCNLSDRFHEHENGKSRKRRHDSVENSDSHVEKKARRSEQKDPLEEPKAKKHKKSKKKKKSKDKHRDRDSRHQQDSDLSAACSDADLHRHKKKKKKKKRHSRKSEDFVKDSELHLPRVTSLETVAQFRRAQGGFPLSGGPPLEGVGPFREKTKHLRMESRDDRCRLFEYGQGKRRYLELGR", "in_short": "(§1)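 Each value is an average log2 ratio of fragment to vehicle, tested by unpaired t-test. The underlying Spectronaut label-free quantities were global-median-normalised, and only proteins with ≥2 unique peptides were included. Triplicate HEK293T lysate samples (495 µg) were exposed to fragment at 200 µM or vehicle for 3 h, then to Biotin-Ahx-Ub-VS at 0.5 µM final for 1 h, before NeutrAvidin enrichment of labelled DUBs, LysC and trypsin digestion, and diaPASEF LC-MS/MS.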"}, "USP46": {"molecular_target": "USP46 (UniProt P62068)", "sequence (P62068 whole entry)": "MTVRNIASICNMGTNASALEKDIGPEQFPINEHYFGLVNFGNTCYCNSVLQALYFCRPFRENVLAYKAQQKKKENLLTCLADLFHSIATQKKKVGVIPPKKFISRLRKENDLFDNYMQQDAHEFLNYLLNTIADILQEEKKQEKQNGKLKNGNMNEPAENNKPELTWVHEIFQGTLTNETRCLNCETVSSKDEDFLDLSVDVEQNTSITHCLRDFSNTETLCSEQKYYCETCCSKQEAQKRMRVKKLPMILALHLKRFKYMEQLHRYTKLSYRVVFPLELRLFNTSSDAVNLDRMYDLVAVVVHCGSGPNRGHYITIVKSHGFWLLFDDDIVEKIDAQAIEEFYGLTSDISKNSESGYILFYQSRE", "in_short": "as §1"}, "USP47": {"molecular_target": "T2, USP47 (UniProt Q96K76)", "T2 sequence (whole entry)": "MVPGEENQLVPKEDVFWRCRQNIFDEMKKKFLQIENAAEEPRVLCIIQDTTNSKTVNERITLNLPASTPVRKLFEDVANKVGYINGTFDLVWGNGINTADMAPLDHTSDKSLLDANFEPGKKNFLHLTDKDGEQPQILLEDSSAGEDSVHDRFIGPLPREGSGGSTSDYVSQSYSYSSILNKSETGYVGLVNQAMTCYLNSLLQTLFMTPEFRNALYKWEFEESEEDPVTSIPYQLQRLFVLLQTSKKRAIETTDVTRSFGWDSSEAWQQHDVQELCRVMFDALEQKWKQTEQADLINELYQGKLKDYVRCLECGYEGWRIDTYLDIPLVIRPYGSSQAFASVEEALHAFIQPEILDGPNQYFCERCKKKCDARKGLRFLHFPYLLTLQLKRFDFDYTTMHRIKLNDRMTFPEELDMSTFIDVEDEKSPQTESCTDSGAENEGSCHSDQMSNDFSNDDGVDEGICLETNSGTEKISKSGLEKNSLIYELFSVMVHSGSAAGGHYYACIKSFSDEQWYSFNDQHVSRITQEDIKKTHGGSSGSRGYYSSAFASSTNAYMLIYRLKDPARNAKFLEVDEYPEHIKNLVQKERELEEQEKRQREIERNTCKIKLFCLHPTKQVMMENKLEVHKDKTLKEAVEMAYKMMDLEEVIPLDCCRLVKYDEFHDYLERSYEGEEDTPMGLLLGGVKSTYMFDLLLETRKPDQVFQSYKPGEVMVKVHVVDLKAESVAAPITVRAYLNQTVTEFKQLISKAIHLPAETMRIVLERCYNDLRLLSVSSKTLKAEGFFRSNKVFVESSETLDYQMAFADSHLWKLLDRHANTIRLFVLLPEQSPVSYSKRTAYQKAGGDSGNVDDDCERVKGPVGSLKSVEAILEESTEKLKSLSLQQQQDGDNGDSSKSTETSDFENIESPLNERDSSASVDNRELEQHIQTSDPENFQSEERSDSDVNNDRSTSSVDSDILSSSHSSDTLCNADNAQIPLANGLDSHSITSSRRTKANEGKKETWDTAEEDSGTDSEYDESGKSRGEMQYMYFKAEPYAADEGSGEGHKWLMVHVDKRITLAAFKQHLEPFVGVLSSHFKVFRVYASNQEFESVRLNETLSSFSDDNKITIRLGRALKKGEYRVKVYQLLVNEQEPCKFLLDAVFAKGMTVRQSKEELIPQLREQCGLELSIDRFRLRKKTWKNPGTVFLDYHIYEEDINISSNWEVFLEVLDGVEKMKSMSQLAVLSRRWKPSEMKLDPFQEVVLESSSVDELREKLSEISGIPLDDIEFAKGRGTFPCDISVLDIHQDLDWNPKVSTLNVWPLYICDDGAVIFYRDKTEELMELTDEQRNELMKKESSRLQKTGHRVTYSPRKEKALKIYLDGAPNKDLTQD", "in_short": "as §1"}, "USP48": {"molecular_target": "T3, USP48 (UniProt Q86UV5)", "T3 sequence (whole entry)": "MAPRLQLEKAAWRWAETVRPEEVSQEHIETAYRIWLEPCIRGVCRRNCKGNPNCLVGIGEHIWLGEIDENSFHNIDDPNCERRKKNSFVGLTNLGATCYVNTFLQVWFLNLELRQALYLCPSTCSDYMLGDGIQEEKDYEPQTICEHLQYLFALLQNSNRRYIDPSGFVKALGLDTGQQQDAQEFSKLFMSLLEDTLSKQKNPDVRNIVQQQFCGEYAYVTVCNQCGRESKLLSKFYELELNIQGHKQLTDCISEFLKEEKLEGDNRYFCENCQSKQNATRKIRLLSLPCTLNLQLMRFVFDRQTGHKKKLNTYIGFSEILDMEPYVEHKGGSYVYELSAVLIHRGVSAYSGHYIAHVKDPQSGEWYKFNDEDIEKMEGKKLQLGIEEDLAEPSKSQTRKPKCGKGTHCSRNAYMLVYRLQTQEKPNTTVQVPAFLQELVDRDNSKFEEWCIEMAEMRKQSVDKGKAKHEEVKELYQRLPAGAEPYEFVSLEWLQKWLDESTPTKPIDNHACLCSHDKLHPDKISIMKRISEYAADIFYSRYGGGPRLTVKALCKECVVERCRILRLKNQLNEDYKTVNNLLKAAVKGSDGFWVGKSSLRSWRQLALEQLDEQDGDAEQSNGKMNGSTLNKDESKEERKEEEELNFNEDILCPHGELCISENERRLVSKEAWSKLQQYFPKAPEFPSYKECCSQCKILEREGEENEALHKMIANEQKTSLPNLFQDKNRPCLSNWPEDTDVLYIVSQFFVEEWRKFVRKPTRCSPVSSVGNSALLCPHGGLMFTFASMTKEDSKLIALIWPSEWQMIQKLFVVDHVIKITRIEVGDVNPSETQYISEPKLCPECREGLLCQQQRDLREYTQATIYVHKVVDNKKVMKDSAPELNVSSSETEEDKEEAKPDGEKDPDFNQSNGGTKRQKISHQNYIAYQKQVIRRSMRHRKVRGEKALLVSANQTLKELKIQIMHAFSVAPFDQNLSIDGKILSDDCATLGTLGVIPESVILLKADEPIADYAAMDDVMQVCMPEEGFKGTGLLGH", "in_short": "as §1"}, "USP5": {"molecular_target": "T4, USP5 (UniProt P45974)", "T4 sequence (whole entry)": "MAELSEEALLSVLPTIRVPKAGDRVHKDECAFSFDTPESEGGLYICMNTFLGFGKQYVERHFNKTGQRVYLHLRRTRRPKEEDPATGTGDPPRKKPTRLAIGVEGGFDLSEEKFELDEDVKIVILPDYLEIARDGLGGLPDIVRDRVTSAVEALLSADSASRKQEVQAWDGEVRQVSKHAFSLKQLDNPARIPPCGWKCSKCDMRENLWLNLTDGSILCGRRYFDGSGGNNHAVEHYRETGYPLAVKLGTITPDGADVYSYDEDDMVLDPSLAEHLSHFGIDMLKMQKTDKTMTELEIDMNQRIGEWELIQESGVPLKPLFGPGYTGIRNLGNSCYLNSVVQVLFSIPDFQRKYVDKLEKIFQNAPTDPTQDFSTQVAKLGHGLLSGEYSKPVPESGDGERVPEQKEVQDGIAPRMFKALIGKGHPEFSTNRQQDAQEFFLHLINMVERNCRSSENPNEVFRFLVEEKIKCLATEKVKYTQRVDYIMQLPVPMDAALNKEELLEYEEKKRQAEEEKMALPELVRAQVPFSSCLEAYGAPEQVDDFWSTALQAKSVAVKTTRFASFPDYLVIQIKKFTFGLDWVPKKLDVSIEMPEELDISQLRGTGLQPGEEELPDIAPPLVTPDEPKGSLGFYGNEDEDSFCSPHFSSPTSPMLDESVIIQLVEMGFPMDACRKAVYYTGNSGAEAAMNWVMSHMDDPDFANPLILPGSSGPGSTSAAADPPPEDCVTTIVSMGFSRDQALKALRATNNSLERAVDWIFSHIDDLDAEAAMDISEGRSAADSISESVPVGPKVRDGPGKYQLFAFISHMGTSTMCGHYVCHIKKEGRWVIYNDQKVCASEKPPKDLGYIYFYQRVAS", "in_short": "as §1"}, "USP54": {"molecular_target": "USP54 (UniProt Q70EL1)", "sequence (Q70EL1 whole entry)": "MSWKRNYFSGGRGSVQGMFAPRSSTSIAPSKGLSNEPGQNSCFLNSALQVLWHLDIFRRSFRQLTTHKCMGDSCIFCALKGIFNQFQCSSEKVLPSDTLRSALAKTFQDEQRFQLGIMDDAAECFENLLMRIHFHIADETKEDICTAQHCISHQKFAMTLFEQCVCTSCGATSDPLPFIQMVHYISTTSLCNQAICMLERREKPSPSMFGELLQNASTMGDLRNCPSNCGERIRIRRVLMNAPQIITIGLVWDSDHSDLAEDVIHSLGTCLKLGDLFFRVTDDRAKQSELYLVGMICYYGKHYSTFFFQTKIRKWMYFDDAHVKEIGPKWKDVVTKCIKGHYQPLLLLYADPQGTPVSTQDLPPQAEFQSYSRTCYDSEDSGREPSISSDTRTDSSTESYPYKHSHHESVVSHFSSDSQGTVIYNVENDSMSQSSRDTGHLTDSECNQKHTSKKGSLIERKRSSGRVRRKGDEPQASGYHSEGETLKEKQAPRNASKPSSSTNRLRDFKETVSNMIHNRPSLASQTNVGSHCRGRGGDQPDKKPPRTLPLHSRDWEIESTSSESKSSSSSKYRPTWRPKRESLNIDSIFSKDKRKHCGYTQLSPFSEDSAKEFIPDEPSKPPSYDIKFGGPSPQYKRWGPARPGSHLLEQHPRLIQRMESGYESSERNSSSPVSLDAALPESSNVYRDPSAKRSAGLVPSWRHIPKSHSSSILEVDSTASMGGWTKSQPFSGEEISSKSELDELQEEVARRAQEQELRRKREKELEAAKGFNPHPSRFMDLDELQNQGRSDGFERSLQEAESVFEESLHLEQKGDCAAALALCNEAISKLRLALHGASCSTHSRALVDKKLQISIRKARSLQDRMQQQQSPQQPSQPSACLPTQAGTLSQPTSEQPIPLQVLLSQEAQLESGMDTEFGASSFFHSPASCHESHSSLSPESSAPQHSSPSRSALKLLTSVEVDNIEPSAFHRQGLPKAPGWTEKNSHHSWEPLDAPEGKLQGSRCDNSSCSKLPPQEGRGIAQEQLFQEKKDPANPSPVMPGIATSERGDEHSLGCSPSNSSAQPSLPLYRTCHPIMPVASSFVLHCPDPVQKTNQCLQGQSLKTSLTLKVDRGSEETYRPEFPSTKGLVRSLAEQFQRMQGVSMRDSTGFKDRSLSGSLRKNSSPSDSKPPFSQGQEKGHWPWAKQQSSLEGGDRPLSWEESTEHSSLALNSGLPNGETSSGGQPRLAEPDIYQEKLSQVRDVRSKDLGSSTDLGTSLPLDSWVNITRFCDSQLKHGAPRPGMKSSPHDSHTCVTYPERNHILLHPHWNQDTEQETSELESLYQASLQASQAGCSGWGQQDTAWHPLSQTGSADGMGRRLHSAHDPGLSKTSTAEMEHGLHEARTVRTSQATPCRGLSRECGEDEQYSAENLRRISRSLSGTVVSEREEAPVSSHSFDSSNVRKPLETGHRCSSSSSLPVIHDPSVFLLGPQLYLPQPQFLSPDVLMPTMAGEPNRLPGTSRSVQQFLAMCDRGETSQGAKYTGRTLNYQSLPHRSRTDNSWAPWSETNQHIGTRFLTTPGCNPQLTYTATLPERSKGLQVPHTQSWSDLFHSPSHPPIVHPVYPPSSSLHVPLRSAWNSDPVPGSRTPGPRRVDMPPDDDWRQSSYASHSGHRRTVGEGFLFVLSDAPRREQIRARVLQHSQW", "in_short": "as §1"}, "USP7": {"molecular_target": "USP7 (UniProt Q93009)", "in_short": "as §1"}, "USP8": {"molecular_target": "T5, USP8 (UniProt P40818)", "T5 sequence (whole entry)": "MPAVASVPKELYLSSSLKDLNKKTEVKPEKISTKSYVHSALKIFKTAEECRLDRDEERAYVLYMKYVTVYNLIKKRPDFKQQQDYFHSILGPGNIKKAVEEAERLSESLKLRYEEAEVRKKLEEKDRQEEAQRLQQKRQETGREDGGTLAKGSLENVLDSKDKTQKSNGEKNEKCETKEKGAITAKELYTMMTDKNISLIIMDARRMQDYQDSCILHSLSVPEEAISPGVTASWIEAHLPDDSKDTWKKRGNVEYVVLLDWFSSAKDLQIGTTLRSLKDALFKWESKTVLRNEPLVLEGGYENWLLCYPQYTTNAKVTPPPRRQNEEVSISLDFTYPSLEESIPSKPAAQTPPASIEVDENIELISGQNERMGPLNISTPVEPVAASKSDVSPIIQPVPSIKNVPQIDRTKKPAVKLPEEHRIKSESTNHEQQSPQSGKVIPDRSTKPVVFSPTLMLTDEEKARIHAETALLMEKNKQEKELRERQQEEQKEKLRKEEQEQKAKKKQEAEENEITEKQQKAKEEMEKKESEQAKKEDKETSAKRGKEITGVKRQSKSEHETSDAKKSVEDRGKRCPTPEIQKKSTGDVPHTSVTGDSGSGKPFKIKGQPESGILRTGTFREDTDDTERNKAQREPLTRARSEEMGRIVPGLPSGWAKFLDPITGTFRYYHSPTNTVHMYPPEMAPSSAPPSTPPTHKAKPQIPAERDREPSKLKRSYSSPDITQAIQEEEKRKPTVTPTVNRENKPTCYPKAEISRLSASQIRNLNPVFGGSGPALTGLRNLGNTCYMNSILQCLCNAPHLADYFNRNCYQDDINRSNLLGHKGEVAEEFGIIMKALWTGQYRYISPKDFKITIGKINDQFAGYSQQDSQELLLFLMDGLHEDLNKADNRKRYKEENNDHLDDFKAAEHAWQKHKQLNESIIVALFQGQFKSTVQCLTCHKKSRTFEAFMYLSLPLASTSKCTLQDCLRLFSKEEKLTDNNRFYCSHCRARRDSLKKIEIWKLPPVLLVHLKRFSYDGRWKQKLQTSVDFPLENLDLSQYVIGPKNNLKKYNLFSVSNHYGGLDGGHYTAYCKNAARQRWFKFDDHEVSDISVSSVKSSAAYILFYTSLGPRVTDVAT", "in_short": "as §1"}, "USP9X": {"molecular_target": "USP9X (UniProt Q93008)", "sequence (Q93008 whole entry)": "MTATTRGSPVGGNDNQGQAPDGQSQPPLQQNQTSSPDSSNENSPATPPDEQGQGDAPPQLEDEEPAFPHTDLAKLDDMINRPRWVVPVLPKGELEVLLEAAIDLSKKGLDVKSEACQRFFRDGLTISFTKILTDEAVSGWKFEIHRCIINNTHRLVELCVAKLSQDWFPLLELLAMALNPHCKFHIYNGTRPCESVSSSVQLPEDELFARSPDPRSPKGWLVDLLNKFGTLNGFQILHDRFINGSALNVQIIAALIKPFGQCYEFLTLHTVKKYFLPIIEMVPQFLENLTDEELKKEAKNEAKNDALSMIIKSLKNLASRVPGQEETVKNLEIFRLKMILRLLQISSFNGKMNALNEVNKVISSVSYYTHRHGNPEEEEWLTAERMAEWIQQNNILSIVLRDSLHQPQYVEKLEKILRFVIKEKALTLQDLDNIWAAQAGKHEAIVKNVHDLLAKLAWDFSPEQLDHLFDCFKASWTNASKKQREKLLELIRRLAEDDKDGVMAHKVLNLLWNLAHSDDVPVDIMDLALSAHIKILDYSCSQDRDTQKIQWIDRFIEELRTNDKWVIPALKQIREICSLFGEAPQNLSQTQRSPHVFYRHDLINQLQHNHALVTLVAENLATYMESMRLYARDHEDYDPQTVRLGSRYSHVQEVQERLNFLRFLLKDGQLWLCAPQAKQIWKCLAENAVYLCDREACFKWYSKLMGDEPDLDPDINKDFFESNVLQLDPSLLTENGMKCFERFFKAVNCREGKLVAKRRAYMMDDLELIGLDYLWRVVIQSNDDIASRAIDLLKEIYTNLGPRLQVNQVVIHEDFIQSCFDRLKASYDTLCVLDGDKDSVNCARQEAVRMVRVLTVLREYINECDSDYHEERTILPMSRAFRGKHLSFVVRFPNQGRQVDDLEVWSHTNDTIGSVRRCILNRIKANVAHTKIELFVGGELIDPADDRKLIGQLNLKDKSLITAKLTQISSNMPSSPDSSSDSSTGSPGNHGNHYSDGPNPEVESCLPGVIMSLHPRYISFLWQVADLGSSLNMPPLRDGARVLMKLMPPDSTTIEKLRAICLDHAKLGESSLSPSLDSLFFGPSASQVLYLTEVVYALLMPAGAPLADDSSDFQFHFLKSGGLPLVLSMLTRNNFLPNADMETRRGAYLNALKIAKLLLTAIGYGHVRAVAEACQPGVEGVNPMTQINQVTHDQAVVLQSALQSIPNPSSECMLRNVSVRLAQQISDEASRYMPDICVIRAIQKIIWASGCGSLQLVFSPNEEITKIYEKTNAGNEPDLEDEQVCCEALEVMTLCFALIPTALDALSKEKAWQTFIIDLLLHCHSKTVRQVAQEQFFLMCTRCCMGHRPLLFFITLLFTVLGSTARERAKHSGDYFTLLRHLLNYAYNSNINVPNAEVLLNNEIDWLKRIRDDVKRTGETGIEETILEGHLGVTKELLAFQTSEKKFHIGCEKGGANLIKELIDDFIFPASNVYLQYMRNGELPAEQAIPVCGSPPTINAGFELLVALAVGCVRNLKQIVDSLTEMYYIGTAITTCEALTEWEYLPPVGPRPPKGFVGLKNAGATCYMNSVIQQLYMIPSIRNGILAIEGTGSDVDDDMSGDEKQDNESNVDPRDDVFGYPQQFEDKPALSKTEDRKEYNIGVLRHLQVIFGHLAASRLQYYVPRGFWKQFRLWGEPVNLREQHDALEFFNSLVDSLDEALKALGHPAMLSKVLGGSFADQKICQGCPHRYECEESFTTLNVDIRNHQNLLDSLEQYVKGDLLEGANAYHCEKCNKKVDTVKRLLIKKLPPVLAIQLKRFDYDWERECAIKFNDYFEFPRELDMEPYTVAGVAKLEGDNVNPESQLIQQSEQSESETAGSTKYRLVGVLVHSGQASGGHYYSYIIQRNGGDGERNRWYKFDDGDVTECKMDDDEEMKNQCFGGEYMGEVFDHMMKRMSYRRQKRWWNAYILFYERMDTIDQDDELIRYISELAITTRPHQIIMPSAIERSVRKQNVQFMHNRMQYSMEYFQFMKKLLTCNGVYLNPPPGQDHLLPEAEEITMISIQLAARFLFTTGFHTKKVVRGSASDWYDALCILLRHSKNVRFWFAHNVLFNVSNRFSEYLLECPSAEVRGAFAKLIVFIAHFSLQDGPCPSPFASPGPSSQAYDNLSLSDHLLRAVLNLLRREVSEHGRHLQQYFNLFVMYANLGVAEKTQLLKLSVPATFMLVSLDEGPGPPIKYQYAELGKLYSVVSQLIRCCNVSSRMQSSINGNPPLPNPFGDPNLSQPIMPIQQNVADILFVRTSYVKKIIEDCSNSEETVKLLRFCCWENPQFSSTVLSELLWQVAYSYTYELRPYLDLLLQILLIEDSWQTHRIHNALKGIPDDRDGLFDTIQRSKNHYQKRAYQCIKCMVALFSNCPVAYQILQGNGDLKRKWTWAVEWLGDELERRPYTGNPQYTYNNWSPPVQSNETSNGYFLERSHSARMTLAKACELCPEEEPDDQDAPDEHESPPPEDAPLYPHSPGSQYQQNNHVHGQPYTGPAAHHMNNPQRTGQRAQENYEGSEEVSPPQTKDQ", "in_short": "as §1"}, "UniProt O00487": {"molecular_target": "UniProt O00487", "sequence (O00487 whole entry)": "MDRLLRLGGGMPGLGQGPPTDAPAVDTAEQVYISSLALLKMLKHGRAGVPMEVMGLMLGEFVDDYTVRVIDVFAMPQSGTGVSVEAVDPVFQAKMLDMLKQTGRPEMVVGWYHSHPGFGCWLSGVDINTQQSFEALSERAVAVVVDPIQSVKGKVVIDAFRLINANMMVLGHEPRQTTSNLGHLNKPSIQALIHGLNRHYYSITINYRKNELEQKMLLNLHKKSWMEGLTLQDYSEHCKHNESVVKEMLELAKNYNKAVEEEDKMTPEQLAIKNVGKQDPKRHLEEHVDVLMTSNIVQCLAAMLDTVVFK", "in_short": "as §1"}}, "note": "A number with no mark means an inactive call."}
{"compound": "Cc1conc1C1CN(C(=O)CCl)C1", "values": [{"measurement": "log2 ratio of Biotin-Ahx-Ub-VS probe labelling", "setting": "USP42", "value": 0.317}, {"measurement": "log2 ratio of Biotin-Ahx-Ub-VS probe labelling", "setting": "USP46", "value": -0.643}, {"measurement": "log2 ratio of Biotin-Ahx-Ub-VS probe labelling", "setting": "USP47", "value": -0.971}, {"measurement": "log2 ratio of Biotin-Ahx-Ub-VS probe labelling", "setting": "USP48", "value": -0.753}, {"measurement": "log2 ratio of Biotin-Ahx-Ub-VS probe labelling", "setting": "USP5", "value": -0.555}, {"measurement": "log2 ratio of Biotin-Ahx-Ub-VS probe labelling", "setting": "USP54", "value": 1.02}, {"measurement": "log2 ratio of Biotin-Ahx-Ub-VS probe labelling", "setting": "USP7", "value": "-1.04 (active)"}, {"measurement": "log2 ratio of Biotin-Ahx-Ub-VS probe labelling", "setting": "USP8", "value": -0.915}, {"measurement": "log2 ratio of Biotin-Ahx-Ub-VS probe labelling", "setting": "USP9X", "value": -0.803}, {"measurement": "log2 ratio of Biotin-Ahx-Ub-VS probe labelling", "setting": "UniProt O00487", "value": -0.115}]}
